Experimental findings from PubChem BioAssay (Tox21) are described below.

The target in experiment [1] is Gonadotropin-releasing hormone receptor (Homo sapiens) (UniProt P30968). The experiment is described as follows: Human gonadotropin-releasing hormone receptor (GnRHR) small molecule agonists, calcium flux assay in GnRHR-HEK293 cells (AID 1920063). Note: nearly all actives have a fitted effect of over 35% in size. The procedure, abridged: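 Cells: HEK293 stably expressing human GnRHR. Steps: overnight (18 h) culture, 1 h calcium dye loading at 37 C, compound addition, kinetic fluorescence read at 480/540 nm. Each compound tested at 15 concentrations in triplicate.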
A general note: A change in cytosolic calcium serves as a functional read-out for many receptors and channels.

For experiment [2], the target named is KiSS-1 receptor (Homo sapiens) (UniProt Q969F8). The experiment is described as follows: Human kisspeptin (KISS1R) small molecule agonists, calcium flux assay in KISS1R-HEK293 cells (AID 1920064; active = well fitted activation curve with a large enough effect in the repeat runs). The procedure, abridged: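 Cells plated and incubated 18 h; dye added, 1 h at 37 C; compounds in DMSO pinned in; signal read at 480/540 nm every second for 3 min. Each compound tested at 15 concentrations in triplicate.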

Experiment [3] can be described thus: G protein-coupled receptor (GPCR) small molecule agonists, calcium flux assay: HEK293 wild type cell line counter screen (AID 1920065). An outline of the steps: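 Counter-screen of the Tox21 10K library for non-specific calcium release: dye-loaded cells received compounds in DMSO and were monitored by kinetic fluorescence (480/540 nm, 3 min). Fifteen concentrations, run in triplicate.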

Experiment [4] can be described thus: p53 small molecule agonists, cell-based qHTS assay with rat liver microsomes (AID 1963578). An outline of the steps:
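Each plate received p53RE-bla cells, then compound, then rat liver microsomes and NADPH (both 0.5 mg/mL final). Plates were held 16 h at 37 C, and beta-lactamase activity was detected with LiveBLAzer over 2 h.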

A short description of experiment [5]: p53 small molecule agonists, cell-based qHTS assay with human liver microsomes: qHTS cell viability counter screen (AID 1963579). Note: nearly all actives have a fitted effect of over 45% in size. Note: potency is the fitted concentration of half-maximal effect. An outline of the steps: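 Tox21 library compounds, delivered from DMSO stocks, were tested on p53RE-bla cells together with 0.5 mg/mL human liver microsomes and 0.5 mg/mL NADPH (final) over 16 h at 37 C; CellTiter-Glo luminescence served as the cytotoxicity measure.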
In general terms: qHTS replaces the single test concentration by a dilution series.

Experiment [6] is described as follows: p53 small molecule agonists, cell-based qHTS assay with rat liver microsomes: qHTS cell viability counter screen (AID 1963580). Note: nearly all actives have a fitted effect of over 45% in size. An outline of the steps: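 p53RE-bla HCT-116 cells (4,000/well) rested 5 h at 37 C, then given Tox21 compounds in DMSO with rat liver microsomes (0.5 mg/mL final) plus NADPH (0.5 mg/mL final) for 16 h at 37 C. Viability read by CellTiter-Glo luminescence after 30 min at room temperature.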

Experiment [7] can be described thus: p53 small molecule agonists, cell-based qHTS assay: qHTS cell viability counter screen (AID 1963581). Note: nearly all actives have a fitted effect of over 45% in size. Note: potency is the fitted concentration of half-maximal effect. An outline of the steps: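 Cells: HCT-116 with p53 response element-driven beta-lactamase. Treatment: 16 h, 37 C, compounds in DMSO. Read: CellTiter-Glo luminescence after 30 min RT.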
Experiment [8] is described as follows: p53 small molecule agonists, cell-based qHTS assay (AID 1963582; active = well fitted activation curve with a large enough effect in the signal ratio in the repeat runs, not every such curve was filed as active; the % refers to the signal ratio). The procedure, abridged: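 Quantitative HTS in p53RE-bla cells: after a 5 h settling period, compounds delivered in DMSO were left on cells for 16 h at 37 C, and reporter induction was measured as fluorescence following 2 h substrate loading.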
Experiment [9] has as its target 5-hydroxytryptamine receptor 2A (Homo sapiens) (UniProt P28223). Nature of the experiment: 5-hydroxytryptamine receptor 2A (HTR2A) small molecule antagonists, cell-based qHTS assay (AID 1963586). Note: nearly all actives have a fitted effect of over 45% in size. An outline of the steps: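 Antagonist-mode intracellular calcium assay: DOI (4 nM) added after 5 min compound pre-incubation at room temperature to dye-loaded HTR2A-CHO cells. Fluorescence followed for 3 min, sampled every second.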

For experiment [10] the target is unchanged. The experiment is described as follows: 5-hydroxytryptamine receptor 2A (HTR2A) small molecule agonists, cell-based qHTS assay (AID 1963587). Note: nearly all actives have a fitted effect of over 30% in size. Note: potency is the fitted concentration of half-maximal effect. The procedure, abridged:
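HTR2A-CHO cells, plated 18 h at 37 C/5% CO2, dye-loaded 1 h at 37 C; compounds in DMSO added by pin tool (agonist mode). Intracellular calcium flux read as kinetic fluorescence on FDSS over 2 min at 1 s intervals.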

Experiment [11] deals with Muscarinic acetylcholine receptor M1 (Homo sapiens) (UniProt P11229). The experiment is described as follows: Cholinergic receptor muscarinic 1 (CHRM1) small molecule antagonists, cell-based qHTS assay (AID 1963588). Note: nearly all actives have a fitted effect of over 40% in size. An outline of the steps:
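CHRM1-CHO calcium-flux assay, antagonist mode. Cells were seeded 18 h, dye-loaded 1 h at 37 C and given compound for 5 min at RT, then acetylcholine was added at 50nM. FDSS fluorescence was read 3 min; 15 concentrations, three runs.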

Experiment [12] shares this target. The experiment is described as follows: Cholinergic receptor muscarinic 1 (CHRM1) small molecule agonists, cell-based qHTS assay (AID 1963589). Note: nearly all actives have a fitted effect of over 35% in size. The procedure, abridged: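 Agonist-mode qHTS in CHO cells stably carrying human muscarinic M1. Intracellular calcium is tracked by fluorescence every second after compound transfer; each compound runs at 15 concentrations in three independent runs.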

The nature of experiment [13]: cAMP Responsive Elements (CRE) small molecule agonists, cell-based qHTS assay (AID 1963590). An outline of the steps: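 Agonist mode qHTS in CRE-bla HEK 293T cells: compounds dosed from DMSO for 3 h at 37 C/5% CO2, followed by LiveBLAzer B/G FRET substrate for 2 h at room temperature.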
Experiment [14] is described as follows: cAMP Responsive Elements (CRE) small molecule antagonists, cell-based qHTS assay (AID 1963591; active = well fitted inhibition curve with a large enough effect in the signal ratio in the repeat runs, not every such curve was filed as active; the % refers to the signal ratio). An outline of the steps:
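Antagonist mode: test compounds are co-incubated with the adenylyl cyclase activator NKH477 (0.25 uM final) on CRE-bla HEK293T cells for 3 h at 37 °C, followed by LiveBLAzer substrate loading.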

Experiment [15] has as its target Beta-2 adrenergic receptor (Homo sapiens) (UniProt P07550). Nature of the experiment: Adrenergic beta2 receptor (ADRB2) small molecule antagonists, cell-based qHTS assay (AID 1963592). Note: series mostly up to about 92 µM; nearly all actives have a fitted effect of over 50% in size. The procedure, abridged: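 Cells (CHO, stable ADRB2 overexpression) incubated 18-20hr at 37C; compounds added from DMSO; agonist mix (1nM isoproterenol, 100uM IBMX, 25uM Ro-20-1724) added; 0.5hr RT; d2-cAMP and anti-cAMP-cryptate added; 1hr RT; 665/615 nm read.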

Experiment [16] deals with D(2) dopamine receptor (Homo sapiens) (UniProt P14416). Nature of the experiment: Dopamine D2 receptor (DRD2) small molecule agonists, cell-based qHTS assay (AID 1963594). Note: nearly all actives have a fitted effect of over 35% in size. The procedure, abridged:
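HEK293 cells stably expressing DRD2 were cultured 24 h at 37 C, then given Ro20-1724 (0.1 mM final) and compounds for 10 min at room temperature. NKH477 (200nM) was then added for 30 min. cAMP was read by HTRF.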

For experiment [17] the target is unchanged. Nature of the experiment: Dopamine D2 receptor (DRD2) small molecule antagonists, cell-based qHTS assay (AID 1963595; active = well fitted inhibition curve with a large enough effect in the signal ratio in the repeat runs, with a control signal flat; the % refers to the signal ratio). The procedure, abridged:
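Antagonism was scored as restored cAMP in HEK293-DRD2 cells. These cells were stimulated with 200 nM NKH477 and 12 nM quinpirole for 30 min at room temperature, in the presence of 0.1 mM Ro20-1724.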

The target in experiment [18] is Beta-2 adrenergic receptor (Homo sapiens) (UniProt P07550). The experiment is described as follows: Adrenergic beta2 receptor (ADRB2) small molecule agonists, cell-based qHTS assay (AID 1963593).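 Note: CHO cells stably overexpressing human ADRB2.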 An outline of the steps:
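CHO cells stably over-expressing ADRB2 were plated overnight at 37C, then dosed with compounds plus a stimulation mix containing 100uM IBMX and 25uM Ro-20-1724 for 0.5hr at room temperature. cAMP was measured by HTRF competition, 1hr.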

Experiment [19] is described as follows: p53 small molecule agonists, cell-based qHTS assay with human liver microsomes (AID 1963577).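 Note: p53 response element beta-lactamase reporter cells with liver microsomes plus NADPH.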 An outline of the steps:
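Metabolically competent format: test substances, human liver microsomes and NADPH (both 0.5 mg/mL final) incubated with p53RE-bla cells 16 h at 37 C. Beta-lactamase reporter signal then quantified by fluorescence.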

SMILES strings stand for the structures. Several values for one entry are separate records, joined by “and”; a condition that tells them apart may be missing. Identical values can stand only once. A number with no mark means an inactive call. Results filed as inconclusive are left out. Activity calls are given as the source filed them. Unless noted, calls come from the whole dose curve.
% is set by controls: 0 for no effect and ±100 for the full control effect.

Sequence of Gonadotropin-releasing hormone receptor (Homo sapiens) (P30968 whole entry, looked up): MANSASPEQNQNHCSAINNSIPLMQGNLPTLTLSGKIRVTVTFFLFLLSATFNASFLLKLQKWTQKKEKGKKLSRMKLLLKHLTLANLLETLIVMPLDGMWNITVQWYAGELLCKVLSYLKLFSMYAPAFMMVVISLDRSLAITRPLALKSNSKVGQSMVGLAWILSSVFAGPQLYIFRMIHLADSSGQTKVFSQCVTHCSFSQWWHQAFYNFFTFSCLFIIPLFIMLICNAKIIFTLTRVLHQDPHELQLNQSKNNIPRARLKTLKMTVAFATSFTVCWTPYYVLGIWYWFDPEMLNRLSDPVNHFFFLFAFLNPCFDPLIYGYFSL
Sequence of Muscarinic acetylcholine receptor M1 (Homo sapiens) (P11229 whole entry, looked up): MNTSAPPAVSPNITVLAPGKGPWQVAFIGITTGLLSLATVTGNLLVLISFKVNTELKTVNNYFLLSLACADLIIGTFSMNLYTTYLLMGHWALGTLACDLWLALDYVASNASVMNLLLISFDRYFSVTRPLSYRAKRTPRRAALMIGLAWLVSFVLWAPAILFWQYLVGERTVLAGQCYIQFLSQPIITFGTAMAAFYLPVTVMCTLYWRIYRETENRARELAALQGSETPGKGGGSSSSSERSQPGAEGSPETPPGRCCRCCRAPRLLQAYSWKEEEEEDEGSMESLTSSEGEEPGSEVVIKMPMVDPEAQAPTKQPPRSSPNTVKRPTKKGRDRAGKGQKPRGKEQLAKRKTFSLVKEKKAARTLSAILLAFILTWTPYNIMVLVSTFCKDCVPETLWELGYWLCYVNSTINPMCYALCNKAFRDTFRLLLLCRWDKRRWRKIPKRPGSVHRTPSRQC
Sequence of 5-hydroxytryptamine receptor 2A (Homo sapiens) (P28223 whole entry, looked up): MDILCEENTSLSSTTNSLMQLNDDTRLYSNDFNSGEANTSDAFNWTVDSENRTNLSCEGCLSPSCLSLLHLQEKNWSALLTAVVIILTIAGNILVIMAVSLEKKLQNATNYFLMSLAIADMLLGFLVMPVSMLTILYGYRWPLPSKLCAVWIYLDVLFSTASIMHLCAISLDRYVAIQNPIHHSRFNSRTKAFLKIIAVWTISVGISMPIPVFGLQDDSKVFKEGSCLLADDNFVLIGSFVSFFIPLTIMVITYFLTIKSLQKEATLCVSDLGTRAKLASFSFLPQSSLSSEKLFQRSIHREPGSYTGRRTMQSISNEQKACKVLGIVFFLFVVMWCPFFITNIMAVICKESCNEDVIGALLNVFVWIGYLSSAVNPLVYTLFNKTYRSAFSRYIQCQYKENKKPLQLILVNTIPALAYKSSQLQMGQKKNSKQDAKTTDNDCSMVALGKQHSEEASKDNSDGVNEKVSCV
Sequence of Beta-2 adrenergic receptor (Homo sapiens) (P07550 whole entry, looked up): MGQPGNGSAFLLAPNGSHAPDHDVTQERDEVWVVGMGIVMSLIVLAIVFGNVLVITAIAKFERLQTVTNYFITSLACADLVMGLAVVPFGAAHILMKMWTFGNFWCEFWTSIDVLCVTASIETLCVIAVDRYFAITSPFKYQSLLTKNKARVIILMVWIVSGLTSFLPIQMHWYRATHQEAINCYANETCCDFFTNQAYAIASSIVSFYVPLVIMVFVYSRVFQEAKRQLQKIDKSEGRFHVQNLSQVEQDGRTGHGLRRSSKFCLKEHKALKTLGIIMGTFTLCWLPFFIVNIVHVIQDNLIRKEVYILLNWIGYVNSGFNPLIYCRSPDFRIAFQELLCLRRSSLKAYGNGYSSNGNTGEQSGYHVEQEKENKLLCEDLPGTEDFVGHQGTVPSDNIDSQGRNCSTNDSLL
Sequence of KiSS-1 receptor (Homo sapiens) (Q969F8 whole entry, looked up): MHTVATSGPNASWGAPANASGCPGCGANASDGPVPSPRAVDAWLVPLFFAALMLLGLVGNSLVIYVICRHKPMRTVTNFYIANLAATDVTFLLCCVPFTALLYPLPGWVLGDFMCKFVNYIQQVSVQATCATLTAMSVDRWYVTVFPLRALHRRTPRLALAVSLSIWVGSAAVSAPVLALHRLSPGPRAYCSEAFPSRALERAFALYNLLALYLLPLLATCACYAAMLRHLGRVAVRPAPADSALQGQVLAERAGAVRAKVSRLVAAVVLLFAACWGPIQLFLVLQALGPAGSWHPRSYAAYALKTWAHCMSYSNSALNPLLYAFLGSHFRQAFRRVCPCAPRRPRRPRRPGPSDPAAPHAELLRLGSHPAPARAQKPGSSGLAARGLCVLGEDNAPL
Sequence of D(2) dopamine receptor (Homo sapiens) (P14416 whole entry, looked up): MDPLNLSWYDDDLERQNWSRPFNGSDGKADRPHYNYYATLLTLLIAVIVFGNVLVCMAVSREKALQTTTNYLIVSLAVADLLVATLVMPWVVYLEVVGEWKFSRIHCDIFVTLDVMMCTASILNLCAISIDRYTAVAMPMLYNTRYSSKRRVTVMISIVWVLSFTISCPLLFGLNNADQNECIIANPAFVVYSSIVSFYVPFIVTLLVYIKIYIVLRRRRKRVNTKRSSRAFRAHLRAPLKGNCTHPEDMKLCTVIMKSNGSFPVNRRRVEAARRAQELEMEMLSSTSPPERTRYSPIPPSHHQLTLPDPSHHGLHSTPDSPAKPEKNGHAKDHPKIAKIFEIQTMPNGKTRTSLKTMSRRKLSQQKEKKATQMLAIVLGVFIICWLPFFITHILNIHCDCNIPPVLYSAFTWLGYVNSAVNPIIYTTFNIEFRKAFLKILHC

`COC(OC)C(C)c1ccccc1` (stereo unspecified): the Potency entry in experiment [1], in experiment [2], in [3], in experiment [4], in experiment [5] and in experiment [6] was “inactive” throughout. Besides, the Potency result in experiment [7], in experiment [8], in [9], in experiment [10], in experiment [11] and in [12] was “inactive” in each case. In addition, the Potency entry in experiment [13], in [14], in experiment [15], in experiment [16] and in [17] was “inactive” in each case.

Take `OCCOCCOCCOCCOCCO`: the Potency result in experiment [1], in [2], in experiment [3], in experiment [4], in experiment [5] and in [6] was “inactive” throughout. In addition, the Potency result in [7], in experiment [8], in experiment [9], in experiment [10], in [11] and in experiment [12] was “inactive” in each case. Moreover, the Potency result in experiment [13], in [14], in experiment [15], in [18], in experiment [16] and in experiment [17] was “inactive” each time.

Consider `c1ccc2c(c1)ccc1ncccc12`, for which the Potency result in [1], in [2], in [3], in experiment [5], in experiment [6] and in experiment [7] was “inactive” throughout. The Potency entry in experiment [9], in [10], in experiment [11], in [12], in [15] and in [16] was “inactive” each time. The Potency entry in [17] was “inactive”.

In the case of `C=CCCCCCCCCCCCCCCCC`, in experiment [1], the activity change is 0.969% [at 5.22 µM, active compounds read high]. For the same molecule, the activation is 0.739% [at 6.97 µM] in [2]; -0.775% [at 5.23 µM] in experiment [3]; -1.7% [at 5.99 µM] in [19]; 2.83% [at 5.99 µM] in experiment [8]; -2.29% [at 7.02 µM] in experiment [10]; 1.23% [at 6.97 µM] in [12]. For the same molecule, in [16], the activation was 0.185% [at 8.39 µM]. Besides, the activity change, negative = cytotoxicity is -5.51% [at 5.99 µM] in experiment [5], -2.99% [at 5.99 µM] in [6] and -20.9% [at 5.99 µM] in [7]. The activity, negative = inhibition was -3.97% [at 5.62 µM] in experiment [9] and -31.3% [at 5.58 µM] in experiment [11]. Moreover, the activity change, negative = inhibition in experiment [14] was -13% [at 8.39 µM]; in experiment [15] it was -9.53% [at 8.39 µM]; in experiment [17], -1.92% [at 8.38 µM].

With `O=[N+]([O-])c1ccc2nc[nH]c2c1`, the Potency result in experiment [1], in experiment [2], in [3], in experiment [5], in experiment [6] and in [7] was “inactive” in each case. The Potency entry in [9], in experiment [10], in [11], in experiment [12], in experiment [13] and in [14] was “inactive” each time. Further, the Potency entry in experiment [15], in experiment [18], in [16] and in experiment [17] was “inactive” in each case.

Turning to `CCOC(=O)CC(C)=O`, the Potency entry in [1], in experiment [2], in experiment [3], in experiment [5], in experiment [6] and in [7] was “inactive” throughout. Also, the Potency entry in experiment [9], in experiment [10], in experiment [11], in experiment [12], in experiment [13] and in [14] was “inactive” in each case. Further, the Potency result in experiment [16] and in [17] was “inactive” throughout.

In the case of `CC1CCc2nccnc21` (stereo unspecified), the Potency entry in [1], in experiment [2], in [3], in experiment [19], in [4] and in experiment [6] was “inactive” each time. The Potency entry in experiment [7], in experiment [8], in experiment [9], in [10], in experiment [11] and in experiment [12] was “inactive” throughout. In addition, the Potency result in experiment [13], in experiment [14], in experiment [15], in [18], in [16] and in experiment [17] was “inactive” throughout.

Turning to `CC(C)(c1cc(Br)c(O)c(Br)c1)c1cc(Br)c(O)c(Br)c1`, the Potency entry in experiment [1], in experiment [2], in experiment [3], in experiment [19], in [4] and in experiment [12] was “inactive” in each case. The Potency entry in experiment [13], in [14], in [15], in experiment [16] and in [17] was “inactive” each time. Also, the Potency in experiment [5] was 16.2 µM (active) and 36.3 µM (active); in [7], 36.2 µM (active) and 40.7 µM (active); in [10], 48.8 µM (active).
